# Rows were chosen to be rich in hits. Some 5.2% of all compounds tested hit in one or more screens of this group.
# NRP1-CendR mod: modulators of CendR peptide binding to NRP-1, primary screen, biochemical, fluorescence polarization, uHTS | Neuropilin-1 (Homo sapiens), O14786 | FAM-RPARPAR peptide binding to NRP-1 | inhibition, % at 25 µM | 360,000 tested, 0.85% active;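 active means inhibition or corrected inhibition above about 18%, plus a signal ratio from 0.5 to 1.5, limit read from the data, passing the limit was not always enough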
# APOBEC3G inh: APOBEC3G DNA deaminase inhibitors, primary screen, biochemical, fluorescence, single-stranded DNA substrate, uHTS. DNA dC->dU-editing enzyme APOBEC-3G (Homo sapiens), Q9HC16. 330,000 tested, 0.28% active. recombinant A3G, ssDNA deamination FAM/TAMRA fluorescence. inhibition, % at 20 µM;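 active means inhibition of at least 40% at 20 µM, with no more than 30% in the related APOBEC3A deaminase screen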;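 further: plate controls were DMSO wells with A3G for no effect and wells lacking A3G enzyme for full effect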
# Target sequence (Q9HC16 whole entry, looked up): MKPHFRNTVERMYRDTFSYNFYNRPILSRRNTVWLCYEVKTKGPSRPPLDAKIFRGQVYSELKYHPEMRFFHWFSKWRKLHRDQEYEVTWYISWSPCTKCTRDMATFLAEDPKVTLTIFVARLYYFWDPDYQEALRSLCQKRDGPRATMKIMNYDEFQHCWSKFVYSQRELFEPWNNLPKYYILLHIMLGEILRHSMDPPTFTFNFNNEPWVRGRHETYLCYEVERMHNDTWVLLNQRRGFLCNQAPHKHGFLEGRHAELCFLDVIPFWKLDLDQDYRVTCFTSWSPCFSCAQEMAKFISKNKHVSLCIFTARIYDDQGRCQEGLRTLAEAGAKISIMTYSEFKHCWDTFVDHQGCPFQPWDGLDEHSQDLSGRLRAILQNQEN
# APOBEC3A inh: APOBEC3A ssDNA deaminase inhibitors, primary screen, selectivity assay for APOBEC3G inhibitor project, biochemical, FAM/TAMRA oligo cleavage fluorescence. recombinant A3A, FAM/TAMRA ssDNA deamination fluorescence. inhibition, % at 20 µM. 330,000 tested, 0.41% active. AID 493011, 2011;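 active means at least 40% inhibition at 20 µM here, with at most 30% in a related deaminase screen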;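 further: plate controls were A3A with DMSO for no effect and wells lacking A3A enzyme for full effect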
# Yeast superoxide: reduction of superoxide in aged yeast, primary screen, HTS. S. cerevisiae aged cells, superoxide DHE fluorescence; stronger effect = lower value. superoxide response (% of plate mean), % at 10 µM. 330,000 tested, 0.18% active;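 active means superoxide response under a set limit, about three screen SD below normal, cut at about 65% in these data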;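 further: yeast aged for seven days with compound at 30 °C before DHE staining; 100% = average MFI of all compound-treated wells on the plate with controls excluded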
# PfM18AAP inh: PfM18AAP inhibitors, malaria aminopeptidase, primary screen, biochemical, QFRET, recombinant enzyme | M18 aspartyl aminopeptidase (Plasmodium falciparum 3D7) | H-Glu-NHMec fluorogenic cleavage | inhibition, % at 7.35 µM | 290,000 tested, 1.2% active | AID 1822, 2009;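 active means inhibition above the campaign mean inhibition over all tested compounds plus 3 SD, cut at about 28% in these data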;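 further: 0% = plate median of test compound wells and 100% = 2 mM ZnCl2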
# ALR H2O2 inh: inhibitors of human ALR sulfhydryl oxidase, primary screen, biochemical, H2O2 detection, HRP-luminol luminescence, single point; FAD-linked sulfhydryl oxidase ALR (Homo sapiens), P55789; purified ALR, DTT oxidation; inhibition, % (concentration not given with the values); 290,000 tested, 3.8% active; AID 485317, 2010;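 active means mean replicate inhibition above about 79%, with every replicate also reaching it, limit read from the data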
# Target sequence (P55789 whole entry, looked up): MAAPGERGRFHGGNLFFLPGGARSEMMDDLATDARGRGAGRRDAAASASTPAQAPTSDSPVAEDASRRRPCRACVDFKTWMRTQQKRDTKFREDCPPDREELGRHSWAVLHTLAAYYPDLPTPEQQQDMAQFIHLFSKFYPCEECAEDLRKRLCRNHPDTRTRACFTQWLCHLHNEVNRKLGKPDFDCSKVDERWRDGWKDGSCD
# The depositor's hits bear a star; / = no result given.
SMILES,NRP1-CendR mod,APOBEC3G inh,APOBEC3A inh,Yeast superoxide,PfM18AAP inh,ALR H2O2 inh
CC(C)C(NC(=O)c1ccc(C(C)(C)C)cc1)C(=O)Nc1cccc(S(N)(=O)=O)c1 (stereo not drawn),4,-7,1,107,-4,-5
Cn1cc(C(=O)N2CCCC(Nc3ccc(F)cc3)C2)c2ccccc21 (stereo not drawn),3,-8,-7,73,-1,88*
CC1CN(C(=O)COC(=O)c2ccc(NC(=O)CC#N)cc2)CC(C)O1 (stereo not drawn),1,7,-5,98,7,99*
Cc1ccc(-c2nc(CS(=O)CC(=O)NCc3ccc(Cl)cc3)c(C)o2)cc1 (stereo not drawn),8,3,2,87,7,54
Clc1ccc(-c2nc3ccccn3c2CN2CCCCC2)cc1,0,-11,-2,80,-3,-2
O=C(CC1Oc2ccccc2NC1=O)NCCc1ccccc1 (stereo not drawn),2,-1,1,106,6,86*
Cn1ccnc1SCC(=O)c1ccc(OC(F)F)cc1,7,-10,-2,84,0,/
CC(NC(=O)c1cccc(Br)c1)c1ccccc1 (stereo not drawn),5,-7,-1,90,1,-9
O=C(NCc1ccc2c(c1)OCO2)c1nc(S(=O)(=O)Cc2ccccc2)ncc1Cl,16,6,0,89,-22,99*
COc1ccccc1N1CC(C(=O)Nc2nnc(SCc3cccnc3)s2)CC1=O (stereo not drawn),0,-6,0,103,-1,88*
COc1ccc(COc2cc(-c3cccc(OC)c3)nc3ccc(NC(C)=O)cc23)cc1,27*,-8,8,99,-5,1
NC(=S)NNc1cccc(Cl)c1,-11,-4,-3,88,20,98*
N#CC1=C(N)Oc2n[nH]c(-c3cccs3)c2C1c1cccnc1 (stereo not drawn),3,-2,-3,109,2,-22
O=C(CCNc1cccc(Cl)c1)c1ccco1,-8,-4,-5,127,4,97*
COC(=O)CCC(=O)OC1(C)C(=O)C=C2C=C(C3CC3)N(CCN3CCOCC3)C=C2C1=O (stereo not drawn),16,-5,-3,100,/,/
O=C(CSc1nncc(=O)[nH]1)Nc1cccc([N+](=O)[O-])c1,8,5,11,101,5,100*
O=C(CSc1nccc(=O)[nH]1)Nc1ccc(Br)c(Cl)c1,8,-3,2,78,-4,98*
CCN(CC)S(=O)(=O)c1cccc(C(=O)NC(Cc2c[nH]c3ccccc23)c2nnc3n2CCCCC3)c1 (stereo not drawn),26*,-3,2,77,0,-4
O=C(O)c1cnc(-c2ccccc2)nc1Sc1ccccc1Cl,-16,-2,4,115,-7,98*
Nc1c(Cl)ncnc1N/N=C/c1ccccn1,/,/,/,82,20,50
COc1cccc(/C=C2\SC(=S)N(NC(=O)c3ccncc3)C2=O)c1,-11,-8,0,97,13,96*
O=C(NCc1ccncc1)c1ccc(OCc2ccccc2)cc1,3,/,/,117,1,/
C=CCNC(=O)c1onc(CSc2ccccc2)c1C(=O)O,-12,-2,4,/,0,9
Cc1oc(C(=O)Nc2ccc(C(=O)O)cc2)cc1COc1ccccc1,-5,-3,-1,91,6,97*
CCOc1ccccc1NC(=O)C1CCN(C(=O)c2cccs2)CC1,-1,-3,-1,104,-3,-2
SMILES,NRP1-CendR mod,APOBEC3G inh,APOBEC3A inh,Yeast superoxide,PfM18AAP inh,ALR H2O2 inh
O=S(=O)(/C=C/c1ccccc1)Nc1ccc(N2CCOCC2)cc1,-21,-5,-2,103,-4,95*
COc1ccc(OCC(=O)Nc2ccc3c(c2)nc2n3CCSC2)cc1,-16,1,3,97,7,4
Cc1nc(OCC(=O)c2ccc(Cl)cc2)c(C#N)c2c1COC(C)(C)C2,1,-1,1,105,-6,/
Cc1cccc(C)c1NC(=O)CSc1nc(C)c(CC(=O)c2ccc(Br)cc2)c(C)c1C#N,7,-6,-4,122,-4,-3
N#Cc1ccc(C23CC4(C2)[C@H](CN(Cc2ccc(-c5ccccc5)cc2)[C@@H]4c2ccccc2)C3c2ccc(Cl)nc2)cc1 (stereo partly drawn),18,-3,1,102,/,-8
COc1cc(C(=O)N/N=C(\C)Cc2ccccc2)cc(OC)c1OC,3,-6,0,88,0,41
CC1=NN2C(=N)/C(=C\c3cc(C)n(Cc4ccccc4)c3C)C(=O)N=C2S1,-12,0,4,95,-1,97*
Cc1cc(C)c2cc3c(ccn3C3OC[C@H](O)[C@H](O)[C@H]3O)cc2n1 (stereo partly drawn),-3,-4,-4,100,-2,/
Cc1ccccc1CSCC(=O)NC(=O)NCc1ccco1,-10,12,17,80,6,-7
COc1cc(C(C)=O)ccc1OCC(O)CN1CCN(c2ccc(C)c(C)c2)CC1 (stereo not drawn),0,-10,-8,100,6,98*
Cc1cc(C(=O)N2CCCC(Nc3ccc(C)c(C)c3)C2)nc(C)n1 (stereo not drawn),2,/,/,/,/,/
c1ccc(N2CCOCCOCCOCCOCCOCC2)cc1,-8,-2,2,87,2,96*
CCN(CC)S(=O)(=O)c1cccc(-c2n[nH]c(=S)n2Cc2ccccc2)c1,8,22,-5,99,12,13
CCn1c(C)nc2cc(C(=O)N/N=C/c3cccc(OC)c3O)ccc21,-3,0,-1,74,13,22
O=C(CN1CCCCC1)N1c2ccccc2CCc2ccccc21,8,1,1,100,-5,13
O=C1c2cc(Cl)ccc2OC2(CCNCC2)C12CC(c1ccc(Cl)cc1)=NO2 (stereo not drawn),25*,-3,2,/,/,-8
O=C(CCN1CCN(c2ccccc2F)CC1)Nc1ccccc1F,3,-6,2,90,-2,2
C=CCc1ccc(O)c(-c2ccc(O)c(CC=C)c2)c1,0,-2,0,88,0,98*
O=C(O)CC1(CC(=O)NCc2ccc(-c3cccs3)cc2)CCCCC1,-9,-5,-3,106,-5,/
O=C(CNCc1cccs1)Nc1ccc(N2CCCCCC2)cc1,-6,-18,-4,87,14,99*
CC1CC(C)CN(C(=O)COC(=O)c2ccc3ccccc3n2)C1 (stereo not drawn),6,-5,1,122,/,-1
CCOC(=O)C1CCN(S(=O)(=O)C(F)(F)c2nc3ccccc3s2)CC1,-4,-1,0,89,7,-29
OC(c1ccc(Cl)c(Cl)c1)c1ncc(-c2ccc(C(F)(F)F)cc2)[nH]1 (stereo not drawn),18,/,/,/,/,/
